Structures can show the parent of a compound that is named as a salt.
The compounds below were run on Saccharomyces cerevisiae BY4741 SeMeCo community (assay: z-score of subpopulation abundance vs DMSO median, subpopulation auxotrophic for HL; higher = larger share of this subpopulation than in DMSO controls). Conditions: 10 µM; 24 h; SM minimal medium; subpopulation (auxotrophy): HL.
Summary of the method: (§1)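 Scoring was based on each subpopulation's abundance, expressed as a z-score against the vehicle-well median. A Saccharomyces cerevisiae BY4741 community with four plasmids, each restoring one auxotrophy and encoding a distinct fluorescent protein, was pre-grown overnight to OD600 1.0, diluted to 0.3, and added at 70 µl to 384-well plates acoustically predosed with library drugs (10 µM final). It then grew 24 h in minimal SM medium before paraformaldehyde fixation and automated confocal microscopy, with single-auxotroph fluorescent strains setting thresholds and autofluorescence correction.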

| Compound | z-score of subpopulation abundance |
| --- | --- |
| CC[C@H]1OC(=O)[C@H](C)[C@@H](O[C@H]2C[C@@](C)(OC)[C@@H](O)[C@H](C)O2)[C@H](C)[C@@H](O[C@@H]2O[C@H](C)C[C@H](N(C)C)[C@H]2O)[C@](C)(O)C[C@@H](C)CN(C)[C@H](C)[C@@H](O)[C@]1(C)O [Azithromycin] | -0.27 |
| COc1ccc(C(C)=O)c(O)c1 [Paeonol] | -0.25 |
| O=C(O)c1cn(-c2ccc(F)cc2)c2cc(N3CCNCC3)c(F)cc2c1=O [Sarafloxacin HCl] | -0.42 |
| CO[C@H]1O[C@@H]2O[C@@]3(C)CC[C@H]4[C@H](C)CC[C@@H]([C@H]1C)[C@@]24OO3 [Artemether] | -0.28 |
| COc1cccc2c1C(=O)c1c(O)c3c(c(O)c1C2=O)C[C@@](O)(C(C)=O)C[C@@H]3O[C@H]1C[C@H](N)[C@H](O)[C@H](C)O1 [Daunorubicin HCl] | 0.73 |
| O=C1OC(CN2CCOCC2)CN1/N=C/c1ccc([N+](=O)[O-])o1 (stereo not given) [Furaltadone HCl] | -0.67 |
| Nc1ccc(S(=O)(=O)Nc2nccs2)cc1 [Sulfathiazole] | -0.09 |
| NCc1ccccc1CC(=O)N[C@@H]1C(=O)N2C(C(=O)O)=C(CSc3nnnn3CC(=O)O)CS[C@H]12 [Ceforanide] | 2.92 |
| C[C@@H](O)[C@H]1C(=O)N2C(C(=O)O)=C(S[C@@H]3CN[C@H](C(=O)N(C)C)C3)[C@H](C)[C@H]12 [Meropenem] | -0.23 |
| CN(C)CCCN1c2ccccc2CCc2ccc(Cl)cc21 [Clomipramine HCl] | -0.45 |
| O=C1CN(/N=C/c2ccc(-c3ccc([N+](=O)[O-])cc3)o2)C(=O)N1 [Dantrolene sodium] | 1.35 |

The compounds below were run on Saccharomyces cerevisiae BY4741 SeMeCo community (assay: z-score of subpopulation abundance vs DMSO median, subpopulation auxotrophic for HLM; higher = larger share of this subpopulation than in DMSO controls). Conditions: 10 µM; 24 h; SM minimal medium; subpopulation (auxotrophy): HLM.
Summary of the method: as §1

| Compound | z-score of subpopulation abundance |
| --- | --- |
| CN(C)C[C@@H]1CCn2cc(c3ccccc32)C2=C(C(=O)NC2=O)c2cn(c3ccccc23)CCO1 | 0.91 |
| COc1ccc(C(C)=O)c(O)c1 [Paeonol] | -0.22 |
| O=C(O)c1cn(-c2ccc(F)cc2)c2cc(N3CCNCC3)c(F)cc2c1=O [Sarafloxacin HCl] | -0.84 |
| CO[C@H]1O[C@@H]2O[C@@]3(C)CC[C@H]4[C@H](C)CC[C@@H]([C@H]1C)[C@@]24OO3 [Artemether] | -0.27 |
| COc1cccc2c1C(=O)c1c(O)c3c(c(O)c1C2=O)C[C@@](O)(C(C)=O)C[C@@H]3O[C@H]1C[C@H](N)[C@H](O)[C@H](C)O1 [Daunorubicin HCl] | -0.29 |
| Nc1ccc(S(=O)(=O)Nc2nccs2)cc1 [Sulfathiazole] | -0.42 |
| NCc1ccccc1CC(=O)N[C@@H]1C(=O)N2C(C(=O)O)=C(CSc3nnnn3CC(=O)O)CS[C@H]12 [Ceforanide] | 0.46 |
| CN(C)CCCN1c2ccccc2CCc2ccc(Cl)cc21 [Clomipramine HCl] | 0.29 |
| O=C1CN(/N=C/c2ccc(-c3ccc([N+](=O)[O-])cc3)o2)C(=O)N1 [Dantrolene sodium] | 1.18 |

The compounds below were run on Saccharomyces cerevisiae BY4741 SeMeCo community (assay: z-score of subpopulation abundance vs DMSO median, subpopulation auxotrophic for HUM; higher = larger share of this subpopulation than in DMSO controls). Conditions: 10 µM; 24 h; SM minimal medium; subpopulation (auxotrophy): HUM.
Summary of the method: as §1

| Compound | z-score of subpopulation abundance |
| --- | --- |
| CC[C@H]1OC(=O)[C@H](C)[C@@H](O[C@H]2C[C@@](C)(OC)[C@@H](O)[C@H](C)O2)[C@H](C)[C@@H](O[C@@H]2O[C@H](C)C[C@H](N(C)C)[C@H]2O)[C@](C)(O)C[C@@H](C)CN(C)[C@H](C)[C@@H](O)[C@]1(C)O [Azithromycin] | 0.11 |
| COc1ccc(C(C)=O)c(O)c1 [Paeonol] | 0.18 |
| O=C(O)c1cn(-c2ccc(F)cc2)c2cc(N3CCNCC3)c(F)cc2c1=O [Sarafloxacin HCl] | 0.61 |
| CO[C@H]1O[C@@H]2O[C@@]3(C)CC[C@H]4[C@H](C)CC[C@@H]([C@H]1C)[C@@]24OO3 [Artemether] | -0.53 |
| COc1cccc2c1C(=O)c1c(O)c3c(c(O)c1C2=O)C[C@@](O)(C(C)=O)C[C@@H]3O[C@H]1C[C@H](N)[C@H](O)[C@H](C)O1 [Daunorubicin HCl] | 1.29 |
| O=C1OC(CN2CCOCC2)CN1/N=C/c1ccc([N+](=O)[O-])o1 (stereo not given) [Furaltadone HCl] | -0.1 |
| Nc1ccc(S(=O)(=O)Nc2nccs2)cc1 [Sulfathiazole] | 0.33 |
| NCc1ccccc1CC(=O)N[C@@H]1C(=O)N2C(C(=O)O)=C(CSc3nnnn3CC(=O)O)CS[C@H]12 [Ceforanide] | 0.56 |
| C[C@@H](O)[C@H]1C(=O)N2C(C(=O)O)=C(S[C@@H]3CN[C@H](C(=O)N(C)C)C3)[C@H](C)[C@H]12 [Meropenem] | 0.12 |
| CN(C)CCCN1c2ccccc2CCc2ccc(Cl)cc21 [Clomipramine HCl] | 1.2 |
| O=C1CN(/N=C/c2ccc(-c3ccc([N+](=O)[O-])cc3)o2)C(=O)N1 [Dantrolene sodium] | -2.36 |

The compounds below were run on Saccharomyces cerevisiae BY4741 SeMeCo community (assay: z-score of subpopulation abundance vs DMSO median, subpopulation auxotrophic for LUM; higher = larger share of this subpopulation than in DMSO controls). Conditions: 10 µM; 24 h; SM minimal medium; subpopulation (auxotrophy): LUM.
Summary of the method: as §1

| Compound | z-score of subpopulation abundance |
| --- | --- |
| CC[C@H]1OC(=O)[C@H](C)[C@@H](O[C@H]2C[C@@](C)(OC)[C@@H](O)[C@H](C)O2)[C@H](C)[C@@H](O[C@@H]2O[C@H](C)C[C@H](N(C)C)[C@H]2O)[C@](C)(O)C[C@@H](C)CN(C)[C@H](C)[C@@H](O)[C@]1(C)O [Azithromycin] | 0.31 |
| CN(C)C[C@@H]1CCn2cc(c3ccccc32)C2=C(C(=O)NC2=O)c2cn(c3ccccc23)CCO1 | 0.63 |
| COc1ccc(C(C)=O)c(O)c1 [Paeonol] | -0.79 |
| CO[C@H]1O[C@@H]2O[C@@]3(C)CC[C@H]4[C@H](C)CC[C@@H]([C@H]1C)[C@@]24OO3 [Artemether] | -0.58 |
| COc1cccc2c1C(=O)c1c(O)c3c(c(O)c1C2=O)C[C@@](O)(C(C)=O)C[C@@H]3O[C@H]1C[C@H](N)[C@H](O)[C@H](C)O1 [Daunorubicin HCl] | 1.18 |
| O=C1OC(CN2CCOCC2)CN1/N=C/c1ccc([N+](=O)[O-])o1 (stereo not given) [Furaltadone HCl] | -0.33 |
| Nc1ccc(S(=O)(=O)Nc2nccs2)cc1 [Sulfathiazole] | 0.11 |
| NCc1ccccc1CC(=O)N[C@@H]1C(=O)N2C(C(=O)O)=C(CSc3nnnn3CC(=O)O)CS[C@H]12 [Ceforanide] | 2.06 |
| O=C1CN(/N=C/c2ccc(-c3ccc([N+](=O)[O-])cc3)o2)C(=O)N1 [Dantrolene sodium] | -0.73 |
